{"source": "PubChem BioAssay AID1345083", "about": "(National Center for Advancing Translational Sciences (NCATS), 2018)", "note": "The whole screen tested about 94,000 compounds, of which about 6,200 (6.6%) were called active. Inconclusive results (about 31%) are left out. What follows is part of a selection rich in actives, with near analogues and random picks from the rest. A number with no mark means an inactive call. Calls come from the whole dose curve; as a rule, active = well fitted inhibition curve with a large enough effect; inconclusive = small, poorly fitted or top-dose-only effect; inactive = flat fitted curve, though single readings scatter. % is set by controls: 0 for no effect and ±100 for the full control effect; potency is the fitted concentration of half-maximal effect."}
{"test": "Cytotoxic Profiling in HEK 293 Cell Line of Diverse Libraries Using Quantitative High-Throughput Screening; note: nearly all actives have a fitted effect of over 60% in size", "details": "HEK 293 viability, ATP luminescence (CellTiter-Glo), 48-72 h; series mostly up to 115 µM; activity change, negative = cytotoxicity: at the top concentration", "how_it_was_run": "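250 HEK 293 cells/well; compound by pintool; incubated 48 or 72 hr at 37 degree Celsius; CellTiter-Glo added, 10 min RT, luminescence imaged.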"}
{"smiles": "Cc1cccc(Cl)c1NC(=O)Cn1c(C)cc2nc3n(c(=O)c21)CCCCC3", "activity change, negative = cytotoxicity": "-4.66%"}
{"smiles": "Cc1cccc(OCCc2noc(C3CCCN(Cc4ccccc4C#N)C3)n2)c1", "note": "(stereo not drawn)", "Potency": "89.1 µM (active)"}
{"smiles": "CN1C(=O)c2cccn2CC1C(=O)Nc1ccc(F)cc1F", "note": "(stereo not drawn)", "activity change, negative = cytotoxicity": "3.42%"}
{"smiles": "COc1ccc(C(=O)N2CCC(n3cc(-c4nc(C(C)C)no4)nn3)CC2)cc1F", "activity change, negative = cytotoxicity": "-20.9%"}
{"smiles": "O=C(NCc1ccc(C(F)(F)F)cc1)c1ccc2nnc(-c3ccc(C(F)(F)F)cc3)n2c1", "Potency": "35.5 µM (active)"}
{"smiles": "COc1ccc(CN2CCC3(COc4ncccc4[S+](=O)([O-])N3)C2)cc1", "note": "(stereo not drawn)", "activity change, negative = cytotoxicity": "-6.89%"}
{"smiles": "Cc1noc(C)c1-c1cc(-c2ccccc2Oc2ccccc2)cn2cncc12", "Potency": "79.4 µM (active)"}
{"smiles": "CN1C[C@@H](NC(=O)COc2ccccc2)C[C@H]1c1nc(-c2ccc3c(c2)OCO3)no1", "Potency": "100 µM (active)"}
{"smiles": "C=CCNC(=O)C[C@@H]1CCN(C(=O)c2cccnc2)C[C@@H]1CC", "activity change, negative = cytotoxicity": "0.585% [at 172 µM]"}
{"smiles": "COCC(=O)N(C1CCOCC1)C1CCN(S(=O)(=O)c2ccc(F)c(F)c2)CC1", "activity change, negative = cytotoxicity": "-11%"}
{"smiles": "CC[C@H]1CN(C(=O)c2cccnc2)CC[C@H]1CC(=O)NCc1cccnc1", "activity change, negative = cytotoxicity": "-7.23% [at 172 µM]"}
{"smiles": "O=C(N[C@@H]1CN(c2ncccn2)C[C@H]1CO)c1ccco1", "outcome": "inactive"}
{"smiles": "CN1CCN(C(=O)c2nc3sccn3c2-c2ccc(F)cc2)CC1", "activity change, negative = cytotoxicity": "-3.39%"}
{"smiles": "CCCCN1C(=O)[C@@H]2C[C@@H](O)CN2C2(CN(CC(C)C)C2)C1=O", "activity change, negative = cytotoxicity": "-1.68% [at 172 µM]"}
{"smiles": "COCc1nnc2n1CCC(NC(=O)CCc1c(C)nn(C)c1C)CC2", "note": "(stereo not drawn)", "activity change, negative = cytotoxicity": "-4.91%"}
{"smiles": "Cc1nn2c(c1-c1ccnn1C(C)C)N(CC1CCOCC1)CCC2", "Potency": "44.7 µM (active)"}
{"smiles": "O=C(NCc1ccccc1F)C1(c2ccc(Cl)cc2)CCOCC1", "activity change, negative = cytotoxicity": "-17.4% [at 172 µM]"}
{"smiles": "COc1ccc(CN2CCN3C(=O)N(c4ccccc4)C[C@H]3C2)cn1", "activity change, negative = cytotoxicity": "-19.4% [at 172 µM]"}
{"smiles": "Cc1ccc(NC(=O)CC2CCCN(c3cn[nH]c(=O)c3)C2)cc1F", "note": "(stereo not drawn)", "activity change, negative = cytotoxicity": "-5.38%"}
{"smiles": "CCc1cccc(C)c1NC(=O)CN1C(=O)C(c2ccccc2)=NC12CCCC2", "activity change, negative = cytotoxicity": "-26%"}
{"smiles": "CCCCCC(=O)Nc1nc2c(s1)C[C@@H]1[C@](C)(CO)[C@H](O)CC[C@@]1(C)[C@@H]2CC(=O)N1CCC(C(N)=O)CC1", "outcome": "inactive"}
{"smiles": "CCNC(=O)N1C[C@@H]2OCC(=O)N(Cc3ccc(F)cc3)[C@@H]2C1", "activity change, negative = cytotoxicity": "-7.12% [at 172 µM]"}
{"smiles": "COc1ccccc1-c1onc(C)c1C(=O)NCCC(c1ccccc1)c1ccccc1", "Potency": "25.1 µM (active)"}
{"smiles": "COCCN1Cc2cc(OC)ccc2N(CC(O)COc2ccc(OC)cc2)CCC1=O", "note": "(stereo not drawn)", "activity change, negative = cytotoxicity": "-16.6%"}
{"smiles": "O=C(c1ccc2cc[nH]c2c1)N1CCCN(c2cc(-c3ccc(Cl)cc3)[nH]n2)CC1", "Potency": "39.8 µM (active)"}
{"smiles": "Cc1ccc(OCCC2CCN(C(=O)CCN3C(=O)NC(C)(C)C3=O)C2)cc1", "note": "(stereo not drawn)", "activity change, negative = cytotoxicity": "-19.8%"}
{"smiles": "CNC(=O)c1cc(C)nc2onc(C3CCCN(C(=O)c4ccccn4)C3)c12", "note": "(stereo not drawn)", "activity change, negative = cytotoxicity": "-3.14%"}
{"smiles": "O=C(Cc1ccc(F)cc1)N1CCOCC2(CN(Cc3ccccc3)C2)C1", "Potency": "39.8 µM (active)"}
{"smiles": "O=C(NCCc1ccccc1)c1nc2sccn2c1-c1ccccc1", "activity change, negative = cytotoxicity": "-15.6%"}
{"smiles": "O=C(Nc1ccccc1Cl)N1CCC(Oc2ncccc2C(=O)N2CCCCC2)C1", "note": "(stereo not drawn)", "activity change, negative = cytotoxicity": "-19.7%"}
{"smiles": "CC(=O)N1CCc2ccc(C(=O)N3CCCCCC3)cc21", "activity change, negative = cytotoxicity": "-7.22%"}
{"smiles": "Cc1ccc(-c2cccc(CN3CCCC(NC(=O)c4ccc(Cl)cc4)C3)c2)cc1Cl", "note": "(stereo not drawn)", "activity change, negative = cytotoxicity": "1.69%"}
{"smiles": "O=C(c1ccoc1)N1CCCN(C(=O)C2COc3ccccc3C2)CC1", "note": "(stereo not drawn)", "activity change, negative = cytotoxicity": "-24.8%"}
{"smiles": "O=[S+]([O-])(Nc1cccnc1)c1ccc2c(c1)OCCN(Cc1cscn1)C2", "activity change, negative = cytotoxicity": "-16.3% [at 172 µM]"}
{"smiles": "O=C(Nc1ccccc1)O[C@@H]1CO[C@H]2[C@@H]1OC[C@@H]2NS(=O)(=O)c1cccc2cccnc12", "activity change, negative = cytotoxicity": "-18.1%"}
{"smiles": "O=C(NCC1CC1)c1cn(C2CN(C(=O)Nc3ccccc3)C2)nn1", "activity change, negative = cytotoxicity": "3.71%"}
{"smiles": "O=C(c1cnccn1)N1CCC2(COc3ncccc3[S+](=O)([O-])N2)C1", "note": "(stereo not drawn)", "outcome": "inactive"}
{"smiles": "O=C([C@@H]1C[C@H](F)CN1C(=O)Nc1ccccc1)N1CCCCC1", "activity change, negative = cytotoxicity": "0.832%"}
{"smiles": "O=C1Cc2c(-c3ccc(Oc4ccccc4)cc3)n[nH]c2CN1CCc1ccncc1", "Potency": "79.4 µM (active)"}
{"smiles": "COc1cccc(CN2CCOC3CCN(C(=O)c4cccnc4)CC3C2=O)c1", "note": "(stereo not drawn)", "activity change, negative = cytotoxicity": "-13% [at 172 µM]"}
{"smiles": "Cc1cnc(C)n1CCN", "outcome": "inactive"}
{"smiles": "c1ccc(CO[C@@H]2CO[C@H]3[C@@H]2OC[C@@H]3n2nnnc2SCc2ccco2)cc1", "Potency": "89.1 µM (active)"}
{"smiles": "O=C(NC[C@H]1O[C@@H](CO)[C@@H](O)[C@H]1N1CCOCC1)c1ccco1", "activity change, negative = cytotoxicity": "-4.16% [at 172 µM]"}
{"smiles": "CC(=O)N1CCN(C(=O)c2cc(-c3cccc(F)c3)nc3c2cnn3C)CC1", "activity change, negative = cytotoxicity": "2.75%"}
{"smiles": "CN(C)c1ccc(C(=O)N[C@H]2C[C@H]3C(=O)NC[C@@H](CCC(=O)N4CCc5ccccc54)N3C2)cc1", "activity change, negative = cytotoxicity": "-18.7%"}
{"smiles": "COCCN1CCC2(CCC1=O)CCN(C(=O)c1sc(C)nc1C)CC2", "activity change, negative = cytotoxicity": "0.502%"}
{"smiles": "Cc1noc(C)c1-c1cc(-c2cncnc2)cn2cncc12", "activity change, negative = cytotoxicity": "-2.72% [at 230 µM]"}
{"smiles": "Cc1cnc(-c2cccnc2)n1C1CCN(S(=O)(=O)c2cccc(F)c2)CC1", "activity change, negative = cytotoxicity": "-7.54%"}
